Data taken from PubChem BioAssay (NCI).
Compounds without any hit were thinned out: in the full panel of roughly 79,000, 15% have a hit. Activity calls are given as the source filed them. Rule as the data show it: active = growth inhibition above about 70%; inactive = the rest.

Experiments:
[1] = NCI Yeast Anticancer Drug Screen. Data for the mec2-1 strain (AID 157); conditions: S. cerevisiae mec2-1 strain, active compounds read high
Outline: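 Mutant yeast (mec2-1) grown with compound; growth inhibition relative to vehicle control reported.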

[2] = NCI Yeast Anticancer Drug Screen. Data for the rad14 strain (AID 159);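 also: 0% = growth of vehicle-treated control cultures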; conditions: S. cerevisiae rad14 strain growth inhibition, active compounds read high
Outline: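 Test compounds were applied to a repair-deficient yeast strain. Its growth was then compared with that of cultures given vehicle alone, and inhibition was expressed relative to those controls.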

[3] = NCI Yeast Anticancer Drug Screen. Data for the sgs1 mgt1 strain (AID 161);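 also: 0% = growth of cultures given vehicle only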; conditions: S. cerevisiae sgs1 mgt1 strain, active compounds read high
Outline: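 Yeast cells carrying a defined DNA-repair defect were exposed to test compounds. Growth inhibition was measured relative to vehicle-treated controls.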

[4] = NCI Yeast Anticancer Drug Screen. Data for the CLN2oe strain (AID 163);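 also: 0% = growth of vehicle-only control cultures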; conditions: S. cerevisiae CLN2oe strain, active compounds read high
Outline: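 Compounds are applied to yeast harbouring a defined cell-cycle control change; reduced growth compared with vehicle-treated controls gives the value.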

[5] = NCI Yeast Anticancer Drug Screen. Data for the bub3 strain (AID 167); conditions: S. cerevisiae bub3 mutant strain, active compounds read high
Outline: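 Yeast carrying a defined mutation is treated with each compound, and growth is compared with that of vehicle-exposed cells to give inhibition.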

[6] = NCI Yeast Anticancer Drug Screen. Data for the wt2 strain (AID 169);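 also: 0% = growth of vehicle-treated yeast cultures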; conditions: S. cerevisiae wt2 strain growth inhibition, active compounds read high
Outline: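 Against vehicle-treated controls, the growth of yeast exposed to each compound was compared, and the inhibition was recorded.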

[7] = NCI Yeast Anticancer Drug Screen. Data for the mlh1 strain (AID 171);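 also: 0% = growth of vehicle-treated control cultures of the same strain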; conditions: S. cerevisiae mlh1 strain growth inhibition, active compounds read high
Outline: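 Measured: yeast growth. Reference: vehicle-treated controls. Organism: strain with a defined alteration affecting DNA damage repair or cell cycle control, treated with compound.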

[8] = NCI Yeast Anticancer Drug Screen. Data for the sgs1 strain (AID 173);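 also: 0% = growth of vehicle-only control cultures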; conditions: S. cerevisiae sgs1 mutant, active compounds read high
Outline: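 Each compound was added to cultures of the altered yeast strain. Growth was recorded, and inhibition was derived by comparison with vehicle controls.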

[9] = NCI Yeast Anticancer Drug Screen. Data for the mlh1 rad18 strain (AID 175); conditions: S. cerevisiae mlh1 rad18 strain growth inhibition, active compounds read high
Outline: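 Genetically defined yeast (DNA repair-deficient) exposed to compounds; growth inhibition determined relative to vehicle.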

[10] = NCI Yeast Anticancer Drug Screen. Data for the rad18 strain (AID 177); conditions: S. cerevisiae rad18 mutant growth inhibition, active compounds read high
Outline: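 Vehicle-treated cultures served as the baseline for scoring compound-induced growth inhibition in DNA-repair-mutant yeast.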

[11] = NCI Yeast Anticancer Drug Screen. Data for the rad52 strain (AID 147);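 also: 0% = growth of vehicle-treated control cultures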; conditions: S. cerevisiae rad52 mutant growth inhibition, active compounds read high
Outline: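 The repair-mutant yeast strain was incubated with compounds, then growth was read and inhibition derived relative to vehicle.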

[12] = NCI Yeast Anticancer Drug Screen. Data for the wt1 strain (AID 149);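 also: 0% = growth of vehicle-treated wt1 cultures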; conditions: S. cerevisiae wt1 strain (SPY 50644) growth inhibition, active compounds read high
Outline: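 wt1 yeast, compound-treated; % growth inhibition vs vehicle control.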

[13] = NCI Yeast Anticancer Drug Screen. Data for the rad50EPP+ strain (AID 151);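 also: 0% = growth of vehicle-treated control cultures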; conditions: S. cerevisiae rad50 mutant strain, active compounds read high
Outline: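 Vehicle-normalised growth inhibition; rad50EPP+ yeast strain, altered in DNA damage repair, compound-treated.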

[14] = NCI Yeast Anticancer Drug Screen. Data for the rad50 strain (AID 155);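 also: 0% = growth of vehicle-only cultures of the same strain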; conditions: S. cerevisiae rad50 strain growth inhibition, active compounds read high
Outline: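 Genetically altered yeast (DNA repair pathway); compound treatment; growth inhibition vs vehicle ctrl.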

[15] = NCI Yeast Anticancer Drug Screen. Data for the cln2 rad14 strain (AID 165);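 also: 0% = growth equal to vehicle treated cultures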; conditions: S. cerevisiae cln2 rad14 strain, active compounds read high
Outline: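 Readout is yeast growth inhibition versus vehicle-treated controls, using a strain with cln2 and rad14 alterations exposed to compound.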

[16] = at 5.0 µM (retest, dose inferred, filed as 0.5)
[17] = at 50.0 µM (retest, dose inferred, filed as 5.0)

Measured: growth inhibition

CN[C@@H]1C[C@H]2O[C@@](C)([C@@H]1OC)n1c3ccccc3c3c4c(c5c6ccccc6n2c5c31)C(=O)N[C@@H]4O
inactive: [1]; at 100.0 µM 19% | [2]; at 1.2 µM -31% | [2]; at 3.7 µM -34% | [2]; at 11.0 µM -31% | [2]; at 33.0 µM -9% | [2]; at 100.0 µM 67% | [3]; [16] -1% | [3]; [17] 24% | [3]; at 50.0 µM 16.4% | [4]; at 1.2 µM -8% | [4]; at 3.7 µM -8% | [4]; at 11.0 µM 5% | [4]; at 33.0 µM 12% | [4]; at 100.0 µM 20% | [5]; at 1.2 µM -11% | [5]; at 3.7 µM -10% | [5]; [16] 30% | [5]; at 11.0 µM 13% | [5]; at 33.0 µM 32% | [6]; at 1.2 µM -36% | [6]; at 3.7 µM -16% | [6]; at 11.0 µM 15% | [6]; at 33.0 µM -21% | [6]; at 100.0 µM 21% | [7]; at 1.2 µM -20% | [7]; at 3.7 µM -12% | [7]; at 11.0 µM -16% | [7]; at 33.0 µM 0% | [7]; at 100.0 µM -7% | [8]; at 1.2 µM -1% | [8]; at 3.7 µM -5% | [8]; at 11.0 µM 1% | [8]; at 33.0 µM 8% | [8]; at 100.0 µM 43% | [9]; [16] 2% | [9]; [17] 31% | [9]; at 50.0 µM 25.7% | [10]; at 1.2 µM -8% | [10]; at 3.7 µM -7% | [10]; at 11.0 µM -3% | [10]; at 33.0 µM 10% | [10]; at 100.0 µM 25%
active: [5]; [17] 83% | [5]; at 50.0 µM 74.5% | [5]; at 100.0 µM 74%

O=C(NCCCCCN1CCC2(CCCCC2)CC1)C(C1CCCCC1)C1CCCCC1
inactive: [11]; at 1.2 µM 23% | [11]; at 3.7 µM 5% | [11]; at 11.0 µM 65% | [12]; at 1.2 µM -63% | [12]; at 3.7 µM -5% | [12]; at 11.0 µM 6% | [13]; at 1.2 µM -1% | [13]; at 3.7 µM 0% | [13]; at 11.0 µM 3% | [13]; at 33.0 µM 10% | [14]; at 1.2 µM -1% | [14]; at 3.7 µM 11% | [14]; [16] -7% | [14]; at 11.0 µM 46% | [1]; at 1.2 µM 22% | [1]; at 3.7 µM -5% | [1]; [16] -22% | [1]; at 11.0 µM 42% | [2]; at 1.2 µM 11% | [2]; at 3.7 µM 49% | [3]; [16] -15% | [4]; at 1.2 µM -4% | [4]; at 3.7 µM 4% | [5]; at 1.2 µM -2% | [5]; at 3.7 µM 2% | [5]; [16] -17% | [6]; at 1.2 µM -1% | [6]; at 3.7 µM 3% | [6]; at 11.0 µM 45% | [7]; at 1.2 µM 0% | [7]; at 3.7 µM 7% | [9]; [16] -3% | [10]; at 1.2 µM 8% | [10]; at 3.7 µM 11% | [10]; at 11.0 µM 69%
active: [11]; at 33.0 µM 100% | [11]; at 100.0 µM 97% | [12]; at 33.0 µM 85% | [12]; at 100.0 µM 98% | [13]; at 100.0 µM 99% | [14]; at 33.0 µM 97% | [14]; [17] 99% | [14]; at 50.0 µM 99.5% | [14]; at 100.0 µM 99% | [1]; at 33.0 µM 100% | [1]; [17] 98% | [1]; at 50.0 µM 99.3% | [1]; at 100.0 µM 98% | [2]; at 11.0 µM 98% | [2]; at 33.0 µM 99% | [2]; at 100.0 µM 99% | [3]; [17] 99% | [3]; at 50.0 µM 99.6% | [4]; at 11.0 µM 78% | [4]; at 33.0 µM 99% | [4]; at 100.0 µM 99% | [15]; [16] 70% | [15]; [17] 99% | [15]; at 50.0 µM 98.8% | [5]; at 11.0 µM 80% | [5]; at 33.0 µM 99% | [5]; [17] 100% | [5]; at 50.0 µM 99.2% | [5]; at 100.0 µM 99% | [6]; at 33.0 µM 99% | [6]; at 100.0 µM 99% | [7]; at 11.0 µM 76% | [7]; at 33.0 µM 99% | [7]; at 100.0 µM 94% | [9]; [17] 99% | [9]; at 50.0 µM 99.5% | [10]; at 33.0 µM 100% | [10]; at 100.0 µM 98%
